This is a sample that favours compounds with a hit; in the whole collection about 2.3% have one here.
5-HT1A blocker = antagonists of human 5-HT1a serotonin receptor | CHO 5-HT1a Ga15 NFAT-bla reporter, antagonist mode | inhibition, % at 10 µM | 62,000 compounds, 0.68% hits | AID 612;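 active means inhibition above the mean of all tested compounds plus 3 SD, cut at about 43% in these data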;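 further: receptor stimulated by 5-CT agonist at 100 nM near EC80; beta-lactamase reporter measured by ratiometric fluorescence of a cleavable substrate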
Target sequence (P08908 whole entry, looked up): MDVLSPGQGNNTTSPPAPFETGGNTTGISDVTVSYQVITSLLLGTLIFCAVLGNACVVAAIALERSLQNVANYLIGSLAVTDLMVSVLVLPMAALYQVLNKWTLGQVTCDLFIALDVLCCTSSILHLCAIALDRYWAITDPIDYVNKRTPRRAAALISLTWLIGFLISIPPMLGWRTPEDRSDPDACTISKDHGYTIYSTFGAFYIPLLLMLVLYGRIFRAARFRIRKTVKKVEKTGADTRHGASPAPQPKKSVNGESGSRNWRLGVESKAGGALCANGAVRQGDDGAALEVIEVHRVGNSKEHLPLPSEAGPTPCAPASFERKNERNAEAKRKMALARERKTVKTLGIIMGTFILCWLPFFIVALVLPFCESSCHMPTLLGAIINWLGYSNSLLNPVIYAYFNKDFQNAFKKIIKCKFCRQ
5HT1E antag = 5-HT1E (human) receptor antagonism; CHO 5-HT1E Ga15 NFAT-bla reporter, FRET, antagonist; 65,000 compounds, 0.99% hits; AID 571; inhibition, % at 6 µM;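 active means inhibition above a set limit, the mean inhibition across every tested compound plus 3 SD, cut at about 29% in these data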;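 further: signal is the 460 over 535 nm emission ratio of beta-lactamase substrate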
mHtt clearance = compounds clearing mutant huntingtin protein | inhibition, % at 1.5 µM | 47,000 compounds, 0.42% hits | HeLa Exon1htt(103Q)mCFP, aggregate imaging; zero = plate's median compound well;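 active means inhibition of aggregate fluorescence above about 70%, also judged a hit by eye on the cell image, limit read from the data, passing the limit was not always enough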;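 further: cells exposed to compound for three days before fixation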
HTR1A agonist = agonists of human 5-HT1a serotonin receptor | P08908 | CHO 5-HT1a Ga15 NFAT-bla reporter, FRET ratio; 0% basal, 100% maximal reference agonist | activation, % at 10 µM | 65,000 compounds, 0.56% hits | AID 567;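 active means activation above the screen-wide mean activation plus 3 SD, cut at about 19% in these data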
5HT1E ag = activates the human 5-HT1E serotonin receptor. P28566. CHO 5-HT1E Ga15 NFAT-bla reporter, FRET; 0% DMSO wells, 100% control agonist wells. activation, % at 6 µM. 65,000 compounds, 0.69% hits. AID 574;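 active means activation above a set limit, the screen-wide mean activation plus 3 SD, cut at about 8.5% in these data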
Of the large screens only hits and unclear results are named; the others gave an inactive call.

Cc1ccc(NS(=O)(=O)c2cc(C(=O)O)ccc2Cl)c(C)c1	mHtt clearance 72
N#CC1=C2SCC(O)(c3ccccc3)N2C(=O)CC1c1cccs1 (stereo unspecified)	5HT1E antag 34 (no result: mHtt clearance)
COCCOC(=O)c1[nH]c2c(c1C)C(=O)CC(c1ccco1)C2 (stereo unspecified)	5HT1E antag 34.7 (no result: mHtt clearance)
Cc1ccc(-c2nn3c(C)nnc3s2)cc1NCc1c(F)cccc1Cl	5-HT1A blocker 45 (no result: mHtt clearance)
COc1ccc(NC(=O)NCc2ccncc2)c(OC)c1	none (no result: 5-HT1A blocker, 5HT1E antag, HTR1A agonist, 5HT1E ag)
COc1ccc(Cl)cc1NC(=O)c1ccco1	5HT1E ag 22.8
Cn1cc(CN2CCN(c3ccccc3)CC2)c2ccccc21	5HT1E ag 12
O=C(CNCC1CCCCC1)Nc1ccccc1N1CCCCC1	none (no result: 5-HT1A blocker, 5HT1E antag, HTR1A agonist, 5HT1E ag)
Nc1nnnn1/N=C/C(Br)=C/c1ccccc1	5-HT1A blocker 85, 5HT1E antag 48
CCOC(=O)c1[nH]c(C)c(/C=N/O)c1C	5HT1E ag 9.8 (no result: mHtt clearance)
N=c1sccn1CC(=O)Nc1cccc(Oc2ccccc2)c1	5-HT1A blocker 46
O=C(NCCc1nc2ccccc2[nH]1)c1ccco1	none
CCOC(=O)CSC1=C(C#N)C(=O)NC2(CCCCC2)S1	none (no result: 5-HT1A blocker, mHtt clearance)
O=C(NCc1ccco1)c1ccc(=O)[nH]n1	mHtt clearance 72 (no result: 5-HT1A blocker)
Cc1cc(NC(=O)CC(CN(C)S(=O)(=O)c2ccccc2)c2ccccc2)no1 (stereo unspecified)	none (no result: mHtt clearance)
Cc1cc(=O)oc2cc3c(cc12)OCCN3	HTR1A agonist 25, 5HT1E ag 12
CCOC(=O)CNC(=O)c1ccc(C)cc1	none (no result: 5-HT1A blocker, 5HT1E antag, HTR1A agonist, 5HT1E ag)
COc1cccc(NC(=O)CSc2ncnc3c2oc2ccccc23)c1	5HT1E antag 31.2 (no result: mHtt clearance)
COCCOC(=O)c1[nH]c2c(c1C)C(=O)CC(c1ccc(F)cc1)C2 (stereo unspecified)	none
FC(F)(F)c1cccc(N2Cc3ccccc3C2)c1	5HT1E ag 11
CCCCOC(=O)Nc1ccc(S(=O)(=O)Nc2nc(C)cc(C)n2)cc1	5HT1E ag 11.5 (no result: 5-HT1A blocker)
CCCCC(=O)Nc1cccc(-c2nc3ncccc3o2)c1	none
CSCC[C@H](NC(=O)Nc1ccc(C)cc1C)C(=O)O	HTR1A agonist 111
Cn1c(SCC(=O)c2ccc3c(c2)OCO3)nnc1C1COc2ccccc2O1 (stereo unspecified)	none
COc1ccc(Nc2nc(C)cc(C)c2C#N)cc1	none (no result: mHtt clearance)
CC(C)CSc1nc(N2CCOCC2)c2c(c1C#N)CC(C)(C)SC2	5HT1E antag 29 (no result: 5-HT1A blocker)
Cc1nnc(SCCn2c(N3CCN(c4ccccc4)CC3)nc3c2c(=O)n(C)c(=O)n3C)s1	none (no result: mHtt clearance)
CCCCN(CC)Cc1ccc(CNC(=O)Nc2ccc(OC)cc2OC)o1	5HT1E ag 52
O=S(=O)(c1cnc[nH]1)N1CCc2ccccc21	none (no result: mHtt clearance)
COc1ccc(C2C(C#N)=C(C)NC3=C2C(=O)c2ccccc23)cc1 (stereo unspecified)	none (no result: 5-HT1A blocker)
CCCn1nc(NS(=O)(=O)c2ccccc2)c2cc3ccccc3nc21	HTR1A agonist 24 (no result: mHtt clearance)
O=C(O)c1ccccc1C(=O)N1CC=C(c2ccccc2)CC1	5HT1E ag 12
CN(C)c1ccc(/C=C/C(O)=C2/C(=O)N(C)C3(C)CC2c2ccccc2O3)cc1 (stereo unspecified)	5-HT1A blocker 54, 5HT1E antag 53
CN(C)c1ccc2c(c1)OC(N)=C(C#N)C2c1cccc(F)c1 (stereo unspecified)	5HT1E antag 75 (no result: mHtt clearance)
CN(C)c1nc(N)nc(CSc2nc3cc(Cl)ccc3o2)n1	none (no result: mHtt clearance)
CN(C)c1ccc(C=C2C(=O)OC(C)(C(C)(C)C)OC2=O)cc1 (stereo unspecified)	none (no result: 5-HT1A blocker, 5HT1E antag, HTR1A agonist, 5HT1E ag)
COc1c(C)cc(Br)cc1C(=O)Nc1cccc(-c2nc3ncccc3o2)c1	HTR1A agonist 66 (no result: mHtt clearance)
CC1CN(Cc2nc3c(c(=O)n(C)c(=O)n3C)n2Cc2ccc(Cl)cc2)CC(C)O1 (stereo unspecified)	none (no result: mHtt clearance)
CSCC[C@H](NC(=O)NCc1ccccc1F)C(=O)O	none
COc1ccc(C(=O)N2CCCC(c3nc(-c4ccc(OC)c(OC)c4)no3)C2)c(OC)c1 (stereo unspecified)	HTR1A agonist 20.4 (no result: mHtt clearance)
N=c1n(CCN2CCCCC2)c2ccccc2n1CC(O)c1cccc(Br)c1 (stereo unspecified)	5-HT1A blocker 54
Cc1c(C(=O)OCc2ccccc2)[nH]c2c1C(=O)CC(c1ccco1)C2 (stereo unspecified)	5-HT1A blocker 58.0, 5HT1E antag 84.2 (no result: mHtt clearance)
OC1CCN(c2c3c(nc4cc(-c5cccc(F)c5)nn24)CCCC3)CC1	5HT1E antag 31 (no result: mHtt clearance)
CCC(CC)c1nc2cc(OC)c(OC)cc2c(=O)o1	5HT1E ag 35 (no result: 5-HT1A blocker, mHtt clearance)
N#C/C(=C/c1ccc(N2CCCCCC2)o1)c1ccc(F)cc1	5-HT1A blocker 87.3, 5HT1E antag 89.7 (no result: mHtt clearance)
COc1cc(C2C(C#N)=C(C)NC3=C2C(=O)c2ccccc23)cc(OC)c1OC (stereo unspecified)	5-HT1A blocker 63, 5HT1E antag 82
c1ccc(-c2csc(-n3cnnn3)n2)cc1	none
Cc1cc(=O)oc2cc3c(cc12)OCCO3	none (no result: mHtt clearance)
CCC(C)Oc1cccc(C(=O)Nc2ccccc2N2CCOCC2)c1 (stereo unspecified)	none
O=S(=O)(c1ccc(NCCc2c[nH]c3ccccc23)nc1)N1CCOCC1	none
CCNc1nc(N)nc(Oc2ccc(OCCOc3ccc(Cl)cc3Cl)nn2)n1	none
FC(F)(F)c1cccc(N2CCN(Cc3ccoc3)CC2)c1	5HT1E ag 14
O=C(O)c1ccc(OCC(O)Cn2cnc3ccccc32)cc1 (stereo unspecified)	5HT1E ag 9.3
CC(C(=O)NC1CCCC1)N(C(=O)c1snc(C(N)=O)c1N)c1ccc2c(c1)OCCO2 (stereo unspecified)	none (no result: mHtt clearance)
c1ccc(CCn2nnnc2C(c2cccnc2)N2CCN(c3ccccc3)CC2)cc1 (stereo unspecified)	5HT1E ag 9.9
CCOC(=O)CSc1nc2c(sc(=S)n2Cc2ccco2)c(=O)n1-c1ccc(F)cc1	5-HT1A blocker 50.2
CCCN1Cc2cccc(C(=O)Nc3ccc(N4CCN(CC)CC4)cc3)c2C1=O	none (no result: mHtt clearance)
Cc1cc(C)c(C)c(/C=C(/C#N)C(N)=S)c1C	mHtt clearance 77.1 (no result: 5-HT1A blocker, 5HT1E antag, HTR1A agonist, 5HT1E ag)
O=C(O)c1ccc(S(=O)(=O)Nc2ccc(F)c(Cl)c2)cc1	none (no result: mHtt clearance)
Cc1ccc(Nc2nc(C(=O)N3CCC(C(=O)NCCN4CCOCC4)CC3)cs2)cc1	mHtt clearance 74
COC(=O)c1ccc(OCC2c3cc(OC)c(OC)cc3CCN2C(=O)C2CC2)cc1 (stereo unspecified)	5HT1E antag 34.5 (no result: mHtt clearance)
Cc1cccc(N2CCN(CC(=O)NCC3CCCCC3)CC2)c1C	HTR1A agonist 41.0
Cc1ccc(C2CC(=O)NC(SCc3ccccc3)=C2C#N)o1 (stereo unspecified)	HTR1A agonist 35
COc1ccc(-c2nnc3ccc(SCC(=O)N4CCN(c5ccccc5)CC4)nn23)cc1	none (no result: mHtt clearance)
COc1ccc(Cl)cc1NC(=O)CSc1ncnc2c1oc1ccccc12	none (no result: mHtt clearance)
Cc1c(Br)cc(C(=O)OC2CCN(C)CC2)c(C)c1C	none

Assay outcomes deposited in PubChem BioAssay by several laboratories.
